# Measurements taken from PubChem BioAssay AID1159580 (chemical genetic matrix, 2015).
# About 2,000 (36%) of roughly 5,500 compounds were called active. Not shown: some 18% with an inconclusive outcome. This is one part of the list. A number with no mark means an inactive call. Cut-off read from the data, not from the text of the source: active = normalized growth mostly below about 0.91 (no sharp cut-off); inconclusive = no clear call, values can overlap the other calls; inactive = mostly above about 0.92.
# Assay: chemical genetic growth profiling, strain panel (AID 1159580);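 note: tested at 20 µM; growth read once vehicle control cultures reached saturation at 30 °C; 1 = growth at the plate median or of vehicle wells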
# Details: S. cerevisiae deletion strains, growth OD
# [1] = locus YAR019C, strain CDC15, stronger effect = lower value
# [2] = locus YBL105C, strain PKC1, stronger effect = lower value
# [3] = locus YBR135W, strain CKS1, stronger effect = lower value
# [4] = locus YBR136W, strain MEC1, stronger effect = lower value
# [5] = locus YBR160W, strain CDC28, stronger effect = lower value
# [6] = locus YDL017W, strain CDC7, stronger effect = lower value
# [7] = locus YDL028C, strain MPS1, stronger effect = lower value
# [8] = locus YDL101C, strain DUN1, stronger effect = lower value
# [9] = locus YDL108W, strain KIN28, stronger effect = lower value
# [10] = locus YDL132W, strain cdc53, stronger effect = lower value
# [11] = locus YDL214C, strain PRR2, stronger effect = lower value
# [12] = locus YDR052C, strain DBF4, stronger effect = lower value
# [13] = locus YDR054C, strain cdc34, stronger effect = lower value
# [14] = locus YDR226W, strain ADK1, stronger effect = lower value
# [15] = locus YDR477W, strain SNF1, stronger effect = lower value
# [16] = locus YER123W, strain YCK3, stronger effect = lower value
# [17] = locus YER133W, strain GLC7, stronger effect = lower value
# [18] = locus YFL009W, strain cdc4, stronger effect = lower value
# [19] = locus YFL029C, strain CAK1, stronger effect = lower value
# [20] = locus YFR003C, strain YPI1, stronger effect = lower value
# [21] = locus YFR019W, strain FAB1, stronger effect = lower value
# [22] = locus YFR028C, strain CDC14, stronger effect = lower value
# [23] = locus YGR040W, strain KSS1, stronger effect = lower value
# [24] = locus YGR052W, strain FMP48, stronger effect = lower value
# [25] = locus YGR092W, strain DBF2, stronger effect = lower value
# [26] = locus YHR030C, strain SLT2, stronger effect = lower value
# [27] = locus YHR079C, strain IRE1, stronger effect = lower value
# [28] = locus YHR082C, strain KSP1, stronger effect = lower value
# [29] = locus YHR205W, strain SCH9, stronger effect = lower value
# [30] = locus YIL147C, strain SLN1, stronger effect = lower value
# [31] = locus YJL095W, strain BCK1, stronger effect = lower value
# [32] = locus YJL128C, strain PBS2, stronger effect = lower value
# [33] = locus YJL157C, strain FAR1, stronger effect = lower value
# [34] = locus YJR016C, strain ILV3, stronger effect = lower value
# [35] = locus YJR066W, strain TOR1 (second series), stronger effect = lower value
# [36] = locus YJR066W, strain TOR1, stronger effect = lower value
# [37] = locus YKL048C, strain ELM1, stronger effect = lower value
# [38] = locus YKL067W, strain YNK1, stronger effect = lower value
# [39] = locus YKL101W, strain HSL1, stronger effect = lower value
# [40] = locus YKL193C, strain SDS22, stronger effect = lower value
# [41] = locus YKL203C, strain TOR2, stronger effect = lower value
# [42] = locus YLR113W, strain HOG1, stronger effect = lower value
# [43] = locus YLR133W, strain CKI1, stronger effect = lower value
# [44] = locus YLR403W, strain SFP1, stronger effect = lower value
# [45] = locus YML070W, strain DAK1, stronger effect = lower value
# [46] = locus YMR001C, strain CDC5, stronger effect = lower value
# [47] = locus YMR205C, strain PFK2 (second series), stronger effect = lower value
# [48] = locus YMR277W, strain FCP1, stronger effect = lower value
# [49] = locus YNL006W, strain LST8, stronger effect = lower value
# [50] = locus YNL020C, strain ARK1, stronger effect = lower value
# [51] = locus YNL161W, strain CBK1, stronger effect = lower value
# [52] = locus YNL183C, strain NPR1, stronger effect = lower value
# [53] = locus YNL207W, strain RIO2, stronger effect = lower value
# [54] = locus YNL222W, strain SSU72, stronger effect = lower value
# [55] = locus YNL307C, strain MCK1 (second series), stronger effect = lower value
# [56] = locus YOL078W, strain AVO1, stronger effect = lower value
# [57] = locus YOL136C, strain PFK27, stronger effect = lower value
# [58] = locus YOR061W, strain CKA2, stronger effect = lower value
# [59] = locus YOR119C, strain RIO1, stronger effect = lower value
# [60] = locus YOR231W, strain MKK1, stronger effect = lower value
# [61] = locus YOR329C, strain SCD5, stronger effect = lower value
# [62] = locus YPL031C, strain PHO85, stronger effect = lower value
# [63] = locus YPL153C, strain RAD53, stronger effect = lower value
# [64] = locus YPL204W, strain HRR25, stronger effect = lower value
# [65] = locus YPL209C, strain IPL1, stronger effect = lower value
# [66] = locus YPL256C, strain CLN2, stronger effect = lower value
# [67] = locus YPR025C, strain CCL1, stronger effect = lower value
# [68] = locus YPR106W, strain ISR1, stronger effect = lower value
# [69] = locus YPR111W, strain DBF20, stronger effect = lower value
# [70] = strain NNK1, stronger effect = lower value
# [71] = strain TSCII, stronger effect = lower value
structure (smiles),measurement,setting,value
O=C1c2ccccc2O[C@@H](c2ccccc2)[C@@H]1NC1CCCCC1,normalized growth,[1],0.904
same,normalized growth,[2],0.909
same,normalized growth,[3],0.914
same,normalized growth,[4],0.916
same,normalized growth,[5],0.927
same,normalized growth,[6],0.914
same,normalized growth,[7],0.913
same,normalized growth,[8],0.898 (active)
same,normalized growth,[9],0.924
same,normalized growth,[10],0.887 (active)
same,normalized growth,[11],0.883
same,normalized growth,[12],0.907 (active)
same,normalized growth,[13],0.872 (active)
same,normalized growth,[14],0.898
same,normalized growth,[15],0.87
same,normalized growth,[16],0.843
same,normalized growth,[17],0.841
same,normalized growth,[18],0.884 (active)
same,normalized growth,[19],0.91
same,normalized growth,[20],0.915
same,normalized growth,[21],0.889
same,normalized growth,[22],0.888 (active)
same,normalized growth,[23],0.866
same,normalized growth,[24],0.885
same,normalized growth,[25],0.871
same,normalized growth,[26],0.697 (active)
same,normalized growth,[27],0.852
same,normalized growth,[28],0.933
same,normalized growth,[29],0.898
same,normalized growth,[30],0.909
same,normalized growth,[31],0.792
same,normalized growth,[32],0.872
same,normalized growth,[33],0.849
same,normalized growth,[34],0.898 (active)
same,normalized growth,[35],0.771
same,normalized growth,[36],0.888
same,normalized growth,[37],0.901
same,normalized growth,[38],0.903
same,normalized growth,[39],0.906
same,normalized growth,[40],0.902
same,normalized growth,[41],0.922
same,normalized growth,[42],0.747 (active)
same,normalized growth,[43],0.897
same,normalized growth,[44],0.849
same,normalized growth,[45],0.871
same,normalized growth,[46],0.901
same,normalized growth,[47],0.878
same,normalized growth,[48],0.905
same,normalized growth,[49],0.906 (active)
same,normalized growth,[50],0.901
same,normalized growth,[51],0.9
same,normalized growth,[52],0.941
same,normalized growth,[53],0.898
same,normalized growth,[54],0.919
same,normalized growth,[55],0.904
same,normalized growth,[56],0.9
same,normalized growth,[57],0.887
same,normalized growth,[58],0.867
same,normalized growth,[59],0.945
same,normalized growth,[60],0.874
same,normalized growth,[61],0.909
same,normalized growth,[62],0.867
same,normalized growth,[63],0.864
same,normalized growth,[64],0.843
same,normalized growth,[65],0.917
same,normalized growth,[66],0.858
same,normalized growth,[67],0.914
same,normalized growth,[68],0.91
same,normalized growth,[69],0.92
same,normalized growth,[70],0.905
same,normalized growth,[71],0.881
O=C1c2ccccc2O[C@@H](c2ccccc2)[C@@H]1NCc1ccccc1,normalized growth,[1],0.915
same,normalized growth,[2],0.916
same,normalized growth,[3],0.922
same,normalized growth,[4],0.921
same,normalized growth,[5],0.922
same,normalized growth,[6],0.915
same,normalized growth,[7],0.919
same,normalized growth,[8],0.905 (active)
same,normalized growth,[9],0.929
same,normalized growth,[10],0.893 (active)
same,normalized growth,[11],0.867
same,normalized growth,[12],0.914
same,normalized growth,[13],0.879
same,normalized growth,[14],0.896 (active)
same,normalized growth,[15],0.853
same,normalized growth,[16],0.836
same,normalized growth,[17],0.836
same,normalized growth,[18],0.894
same,normalized growth,[19],0.909
same,normalized growth,[20],0.916
same,normalized growth,[21],0.894
same,normalized growth,[22],0.891 (active)
same,normalized growth,[23],0.85
same,normalized growth,[24],0.856
same,normalized growth,[25],0.844
same,normalized growth,[26],0.677 (active)
same,normalized growth,[27],0.839
same,normalized growth,[28],0.906
same,normalized growth,[29],0.905
same,normalized growth,[30],0.915
same,normalized growth,[31],0.751
same,normalized growth,[32],0.874
same,normalized growth,[33],0.835
same,normalized growth,[34],0.906
same,normalized growth,[35],0.76
same,normalized growth,[36],0.864
same,normalized growth,[37],0.897
same,normalized growth,[38],0.89
same,normalized growth,[39],0.899
same,normalized growth,[40],0.905
same,normalized growth,[41],0.918
same,normalized growth,[42],0.739 (active)
same,normalized growth,[43],0.89
same,normalized growth,[44],0.834
same,normalized growth,[45],0.85
same,normalized growth,[46],0.899
same,normalized growth,[47],0.863
same,normalized growth,[48],0.904
same,normalized growth,[49],0.915
same,normalized growth,[50],0.88
same,normalized growth,[51],0.903
same,normalized growth,[52],0.92
same,normalized growth,[53],0.89
same,normalized growth,[54],0.923
same,normalized growth,[55],0.895
same,normalized growth,[56],0.903
same,normalized growth,[57],0.863
same,normalized growth,[58],0.849
same,normalized growth,[59],0.89
same,normalized growth,[60],0.887
same,normalized growth,[61],0.911
same,normalized growth,[62],0.841
same,normalized growth,[63],0.846
same,normalized growth,[64],0.825
same,normalized growth,[65],0.918
same,normalized growth,[66],0.846 (active)
same,normalized growth,[67],0.922
same,normalized growth,[68],0.909
same,normalized growth,[69],0.911
same,normalized growth,[70],0.891
same,normalized growth,[71],0.885
Nc1ccc(N2C(=O)c3ccccc3C2=O)c(Cl)c1,normalized growth,"locus YAL040C, strain CLN3, stronger effect = lower value",1.06
same,normalized growth,"locus YCL061C, strain MRC1 (second series), stronger effect = lower value",1.01
same,normalized growth,"locus YER002W, strain NOP16, stronger effect = lower value",0.974
same,normalized growth,"locus YGR078C, strain PAC10, stronger effect = lower value",0.98
same,normalized growth,"locus YJR075W, strain HOC1, stronger effect = lower value",1
same,normalized growth,"locus YNL153C, strain GIM3, stronger effect = lower value",0.995
same,normalized growth,"locus YNL175C, strain NOP13, stronger effect = lower value",0.958
same,normalized growth,"locus YNL197C, strain WHI3, stronger effect = lower value",0.935
same,normalized growth,"locus YNL224C, strain SQS1, stronger effect = lower value",0.94
same,normalized growth,"locus YNL322C, strain KRE1, stronger effect = lower value",0.986
same,normalized growth,"locus YOR083W, strain WHI5 (second series), stronger effect = lower value",1.02
